Assay outcomes: PubChem, National Center for Advancing Translational Sciences (NCATS)
HCV inh: inhibitors of hepatitis C virus infection. Huh7.5.1 HCVcc-Cre infection, luciferase reporter, 44 h. Potency, µM (top dose mostly 41.8 µM), for the others: at the highest dose activity change, negative = inhibition, hits mostly inhibitors. 3.4% of 340,000 active. AID 651820; active = well fitted inhibition curve with a large enough effect; inconclusive = small, poorly fitted or top-dose-only effect, or another doubt; inactive = no such curve, though single readings can be large or run the other way; note: potency is the fitted concentration of half-maximal effect
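1,000 cells/well; 4 h culture; + compound; + HCVcc-Cre (~0.5 moi); 44 h; luciferase substrate, RT 15 min; read 15 sec.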
Lassa entry inh: blocks Lassa virus binding to or entry into cells; 1.2% of 300,000 active; AID 540256; Lassa virus pseudotype entry inhibition, cell reporter; Potency, µM (series often up to 37.9 µM), for inactives: at the top dose activity change, negative = inhibition, usual class: inhibitors; calls by dose curve; tested in HEK293 cells; note: potency is the fitted concentration of half-maximal effect; nearly all actives have a fitted effect of over 50% in size
FMDV inh: blocks foot and mouth disease virus. Potency, µM (top dose mostly 57.9 µM), without a hit: top-dose activity change, negative = inhibition, most hits filed as inhibitors. 1.2% of 410,000 active. FMDV antiviral cell-based qHTS; calls by dose curve; tested in HEK293T cells; note: read-out not given here; potency is the fitted concentration of half-maximal effect; nearly all actives have a fitted effect of over 45% in size
MARV entry inh: inhibitors of Marburg virus binding or cell entry. 1.8% of 300,000 active. Marburg virus pseudotyped entry inhibition, cell reporter. Potency, µM (doses to about 37.8 µM), without a hit: at the highest dose activity change, negative = inhibition, hits mostly inhibitors; calls by dose curve; tested in HEK293 cells; note: potency is the fitted concentration of half-maximal effect
HCMV inh: human cytomegalovirus inhibition | 4.5% of 410,000 active | AID 1259415 | activity change, negative = inhibition, % at 57.5 µM | HFF cells, HCMV-luciferase reporter, 72 h; hits give low values; in the data active = activity change below about -60%; inconclusive = no clear call, values can overlap the other calls; inactive = above about -39%
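Two compound doses tested in HFFs infected with HCMV-luciferase, MOI 1 PFU/cell, 72 h at 37C. Lysate luminescence read with OneGlo; data normalized against buffer-only and 10uM Salinomycin inhibitor controls.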
* marks the source's active call; other numbers are inactive results; [ ] = another dose, or the depositor's remark. Only some compounds are listed: those with a hit (about 7.9% of all), similar ones and a draw of the others. % is set by controls: 0 for no effect and ±100 for the full control effect.

`COc1ccc(N2CCN(c3c4c(nc5nncn35)CCC4)CC2)cc1` gave Lassa entry inh 0.5%[46.1 µM], FMDV inh inconclusive, MARV entry inh inconclusive and HCMV inh -70.4*.
COc1ccc2c(c1)c1c(c(=O)n(-c3ccccc3C)c(=O)n1C)n2C was read as Lassa entry inh 5.5%[46.1 µM], FMDV inh -12.5% and HCMV inh -9.7.
N/C(=N\OC(=O)c1cccc(Cl)c1)c1ccccn1 was read as HCV inh -4.7%, Lassa entry inh 7.94µM*, FMDV inh -57.4%, MARV entry inh 3.66µM* and HCMV inh 9.0.
`O=S(=O)(CC(CN1CCCCC1)N1CCCCC1)c1ccc2ccccc2c1` (stereo unspecified) gave HCV inh 25.3%, Lassa entry inh inconclusive, FMDV inh inconclusive, MARV entry inh 3.55µM* and HCMV inh -73.1*.
Screening N#C/C(=C\C=C\c1ccccc1)c1nc(-c2ccc(Cl)cc2)cs1 returned HCV inh -11.9%, FMDV inh -4.7% and HCMV inh -60.2*.
COc1ccc(CS(=O)(=O)/C(Cl)=C(/Cl)C(=O)Nc2ccc(OC)nc2)cc1 was read as HCV inh 3.98µM*, Lassa entry inh 6.31µM*, FMDV inh 11.2µM* and MARV entry inh 2.82µM*.
COc1ccc(OCCN2C(=O)c3ccccc3C2=O)cc1 was read as HCV inh -2.7%, Lassa entry inh 28.6%, FMDV inh 53.3%, MARV entry inh 1.9%[46.1 µM] and HCMV inh 4.8.
`COc1cc(/C=C/c2nc3ccccc3s2)cc(OC)c1O` gave HCV inh inconclusive, Lassa entry inh inconclusive, FMDV inh 35.6%, MARV entry inh 6.0%[46.1 µM] and HCMV inh 38.2.
COc1ccc(CNC(=O)c2cnn3c(C(F)F)cc(C)nc23)cc1OC was read as HCV inh 10µM*, FMDV inh inconclusive and HCMV inh 29.6.
`COc1ccc(C(=O)Nc2ccc(S(=O)(=O)N3CCOCC3)cc2)cc1` gave HCV inh -21.8%, Lassa entry inh 13.6%, FMDV inh 4.3%, MARV entry inh 10.4% and HCMV inh -38.9.
Screening O=C(N/N=C/c1ccc[nH]1)c1ccc2c(c1)OCO2 returned HCV inh 12.6µM*, Lassa entry inh -9.0%, FMDV inh 34.2%, MARV entry inh 0.2%[46.1 µM] and HCMV inh 51.6.
`COc1ccc2c([N+](=O)[O-])c(-c3ccccc3)[nH]c2c1` gave HCMV inh -20.2.
`CCN(C(=O)CCn1cnc2onc(-c3ccc(F)cc3)c2c1=O)c1ccc(OC)cc1` gave Lassa entry inh inconclusive, FMDV inh -0.4% and HCMV inh 3.1.
N#CC1CN(C(c2ccccc2)c2ccccc2)C1 was read as HCV inh 15.8%, Lassa entry inh 17.1%[46.1 µM], FMDV inh -12.9%, MARV entry inh -5.1%[46.1 µM] and HCMV inh inconclusive.
Screening CC(=O)SC(C[N+](=O)[O-])c1cn(C(C)=O)c2ccccc12 (stereo unspecified) returned HCV inh 11.2µM*, Lassa entry inh -24.0%, FMDV inh 28.2µM*, MARV entry inh -15.1% and HCMV inh -105.6*.
For C=C1CCC(OC(C)=O)/C(C)=C/CC2[C@H]1CC2(C)C (stereo partly specified) the results were FMDV inh -12.5%.
For Cc1ccc(OCc2nnc(NC(=O)c3ccco3)s2)c(C)c1 the results were HCV inh 20.8%, Lassa entry inh 3.0%, MARV entry inh 23.8% and HCMV inh -105.2*.
For COC(=O)c1ccc(NC(=O)Nc2ccc(F)cc2)cc1 the results were HCV inh inconclusive, Lassa entry inh 2.5%, FMDV inh -4.7%, MARV entry inh -0.2% and HCMV inh 40.0.
COc1ccc(-c2nc(CSCC(=O)N3CCN(c4ccccc4F)CC3)c(C)o2)cc1 was read as Lassa entry inh -28.0%[46.1 µM], FMDV inh 31.6µM*, MARV entry inh inconclusive and HCMV inh inconclusive.
O=C(/C=C\Nc1ccc2c(c1)OCO2)c1cccs1 was read as HCV inh 5.7%, Lassa entry inh inconclusive, FMDV inh 10µM*, MARV entry inh inconclusive and HCMV inh -11.8.
O=C(Nc1cccc(Cl)c1)Nc1nnc(CC2=CCCCC2)s1 was read as HCV inh inconclusive, Lassa entry inh 7.9%, FMDV inh inconclusive, MARV entry inh 17.2% and HCMV inh -98.4*.
For COc1cc2nc(Cl)nc(N3CCCCC3)c2cc1OC the results were HCV inh -24.0%, Lassa entry inh inconclusive, FMDV inh -27.7%, MARV entry inh inconclusive and HCMV inh 15.0.
Screening COC(=O)N1C(C=Cc2ccc3c(c2)OCO3)=Cc2ccccc2C1CC(C)=O (stereo unspecified) returned Lassa entry inh inconclusive and MARV entry inh -12.3%[14.2 µM].
For O=c1cc2c(nn1Cc1ccc(Cl)cc1)-c1ccccc1CC2 the results were HCV inh -2.3%, Lassa entry inh 14.2%, FMDV inh 17.4%, MARV entry inh 4.7% and HCMV inh -16.4.
COC(=O)c1c(C)[nH]c(C(=O)OCC(=O)c2ccc(C)s2)c1C was read as HCV inh 11.2µM*, Lassa entry inh inconclusive, FMDV inh 36.8%, MARV entry inh inconclusive and HCMV inh 51.6.
Screening COc1ccccc1CNc1nc(NCc2ccccc2OC)c2sccc2n1 returned FMDV inh 22.4µM* and HCMV inh -90.6*.
CCOC(=O)c1c(-c2ccc(C)cc2)csc1NC(=O)CCN1CC(C)OC(C)C1 (stereo unspecified) was read as HCV inh -26.7%, Lassa entry inh inconclusive, FMDV inh 28.2µM*, MARV entry inh inconclusive and HCMV inh 0.8.
Cc1c(NC(=O)/C(=C/c2cccs2)c2cccs2)c(=O)n(-c2ccccc2)n1C was read as HCV inh 12.2%, Lassa entry inh -5.2%, FMDV inh -8.3%, MARV entry inh 9.2% and HCMV inh -102.3*.
COc1ccc2[nH]c(=O)c(CN(Cc3ccco3)C(c3nnnn3Cc3ccccc3)C(C)C)cc2c1 (stereo unspecified) was read as HCV inh inconclusive, Lassa entry inh inconclusive, FMDV inh inconclusive, MARV entry inh 13µM* and HCMV inh -98.5*.
For COc1cc(Nc2nccc3[nH]c(-c4cccc(C(F)(F)F)c4)nc23)cc(OC)c1OC the results were HCMV inh 7.2.
CCC[C@H]1[C@@H](NC(=O)NCc2ccco2)CC[C@@]23CCCN2C(=O)CCC[C@@H]13 was read as HCMV inh -21.9.
Cc1cc(C)cc(C(=O)NC(=S)Nc2ccc(Cc3ccncc3)cc2)c1 was read as HCV inh inconclusive, Lassa entry inh inconclusive, FMDV inh inconclusive, MARV entry inh inconclusive and HCMV inh -74.1*.
For Cc1cccc(-c2nc(C)c(CCNC(=O)C(=O)Nc3ccccc3C#N)s2)c1 the results were Lassa entry inh -24.0%[46.1 µM], FMDV inh -18.8% and HCMV inh 7.0.
`CCOC(=O)c1c(-c2ccc(C)cc2)csc1NC(=O)C1CCCO1` (stereo unspecified) gave HCV inh 11.2µM*, Lassa entry inh inconclusive, FMDV inh inconclusive, MARV entry inh inconclusive and HCMV inh -18.3.
COc1ccccc1Oc1ccc(-c2cnc3ccccc3n2)cc1[N+](=O)[O-] was read as HCV inh inconclusive, Lassa entry inh inconclusive, FMDV inh 1.4%, MARV entry inh inconclusive and HCMV inh -87.5*.
